The text below walks through data of article PMC7862700, “An all-to-all approach to the identification of sequence-specific readers for epigenetic DNA modifications on cytosine”.

Holding throughout (test): DAPPL (digital affinity profiling via proximity ligation, sequencing); 10 mM Tris-HCl pH 7.5, 50 mM NaCl, 1 mM DTT, 4% glycerol, room temperature, 30 min; GST-TFs on glutathione beads, 16-mer random dsDNA library, 0.1% formaldehyde crosslink after washing; high values mean tight binding
One assay concerns the target T1, FLI1 (Homo sapiens, UniProt Q01543 1-452).
T1 sequence: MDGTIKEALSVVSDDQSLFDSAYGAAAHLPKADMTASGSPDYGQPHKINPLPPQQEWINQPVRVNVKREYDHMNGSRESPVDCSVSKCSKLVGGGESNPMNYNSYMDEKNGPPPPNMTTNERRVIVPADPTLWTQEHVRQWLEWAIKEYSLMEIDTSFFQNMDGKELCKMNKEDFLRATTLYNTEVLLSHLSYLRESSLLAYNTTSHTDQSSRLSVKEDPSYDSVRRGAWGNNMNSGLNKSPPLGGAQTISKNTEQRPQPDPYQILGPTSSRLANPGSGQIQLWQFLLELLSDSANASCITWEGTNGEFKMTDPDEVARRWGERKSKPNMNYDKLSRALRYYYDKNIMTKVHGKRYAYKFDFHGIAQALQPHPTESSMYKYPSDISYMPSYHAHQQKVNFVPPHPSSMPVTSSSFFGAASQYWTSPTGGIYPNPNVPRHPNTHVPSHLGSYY
The conditions noted are these: protein: recombinant; tags: N-terminal GST; dsDNA, one strand shown. An outline of the steps: (§1)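 In yeast, human transcription factors were expressed with a GST fusion, then pulled down on glutathione beads and given DNA barcodes. Pooled with a tag-only sample, they were exposed to 200 nmole of a 16-mer random double-stranded DNA library (Tris/NaCl/DTT/glycerol buffer, room temperature, 30 min), washed, crosslinked with 0.1% formaldehyde, proximity-ligated using BsaI/T4 ligase for 1 h at 37 °C, PCR-amplified and read on an Illumina NextSeq500. Each hexamer's frequency of reads for a factor, divided by the matching frequency for the tag-only sample, gives the binding signal.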

Another assay deals with T2, ELK1 (Homo sapiens, UniProt P19419 1-428).
T2 sequence: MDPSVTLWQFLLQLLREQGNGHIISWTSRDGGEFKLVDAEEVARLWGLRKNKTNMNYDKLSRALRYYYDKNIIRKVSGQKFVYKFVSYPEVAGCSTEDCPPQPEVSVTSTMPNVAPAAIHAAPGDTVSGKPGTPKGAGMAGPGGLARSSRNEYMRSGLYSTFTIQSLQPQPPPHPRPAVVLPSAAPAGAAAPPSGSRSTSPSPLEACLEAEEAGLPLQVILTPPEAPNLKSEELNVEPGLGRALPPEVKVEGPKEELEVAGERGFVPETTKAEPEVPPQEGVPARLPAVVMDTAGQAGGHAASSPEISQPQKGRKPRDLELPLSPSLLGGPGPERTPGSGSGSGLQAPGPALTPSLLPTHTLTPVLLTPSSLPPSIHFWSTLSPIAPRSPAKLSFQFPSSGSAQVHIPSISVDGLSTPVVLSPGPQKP
The conditions noted are these: protein: recombinant; tags: N-terminal GST; dsDNA, one strand shown. The essentials: as §1

In another assay the target is T3, GABPA (Homo sapiens, UniProt Q06546 1-454).
T3 sequence: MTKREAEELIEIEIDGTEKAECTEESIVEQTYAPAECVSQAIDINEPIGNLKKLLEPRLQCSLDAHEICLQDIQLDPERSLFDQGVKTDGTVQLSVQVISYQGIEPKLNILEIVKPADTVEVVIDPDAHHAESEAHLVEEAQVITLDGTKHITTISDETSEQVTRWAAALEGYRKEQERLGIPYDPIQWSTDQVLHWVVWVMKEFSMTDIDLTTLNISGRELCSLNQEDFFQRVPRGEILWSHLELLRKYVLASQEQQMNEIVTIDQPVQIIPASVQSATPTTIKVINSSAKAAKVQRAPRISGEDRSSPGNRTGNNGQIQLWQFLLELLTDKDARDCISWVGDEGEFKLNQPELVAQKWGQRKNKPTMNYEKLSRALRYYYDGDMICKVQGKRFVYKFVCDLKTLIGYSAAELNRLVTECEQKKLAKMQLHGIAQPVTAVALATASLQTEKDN
The conditions noted are these: protein: recombinant; tags: N-terminal GST; dsDNA, one strand shown. An outline of the steps: as §1

The target of a further assay is T4, ERG (Homo sapiens, UniProt P11308 1-479).
T4 sequence: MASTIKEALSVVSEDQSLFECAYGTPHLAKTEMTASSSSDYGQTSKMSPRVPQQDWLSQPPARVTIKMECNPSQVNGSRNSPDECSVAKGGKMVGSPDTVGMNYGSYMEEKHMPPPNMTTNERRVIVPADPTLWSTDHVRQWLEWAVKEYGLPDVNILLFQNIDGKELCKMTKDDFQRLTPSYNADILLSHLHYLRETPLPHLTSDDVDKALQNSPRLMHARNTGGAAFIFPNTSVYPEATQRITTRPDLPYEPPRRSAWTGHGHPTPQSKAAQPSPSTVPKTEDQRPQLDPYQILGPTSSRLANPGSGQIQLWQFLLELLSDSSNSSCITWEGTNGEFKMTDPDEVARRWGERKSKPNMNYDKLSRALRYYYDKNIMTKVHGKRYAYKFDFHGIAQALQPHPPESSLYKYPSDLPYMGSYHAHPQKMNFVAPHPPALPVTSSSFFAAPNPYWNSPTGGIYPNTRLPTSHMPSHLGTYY
The settings on record: protein: recombinant; tags: N-terminal GST; dsDNA, one strand shown. The essentials:
as §1

The target of a further assay is ELF1 (Homo sapiens, UniProt P32519 1-619). The settings on record: protein: recombinant; tags: N-terminal GST; dsDNA, one strand shown. The essentials: as §1
Another assay addresses T5, EHF (Homo sapiens, UniProt Q9NZC4 1-300).
T5 sequence: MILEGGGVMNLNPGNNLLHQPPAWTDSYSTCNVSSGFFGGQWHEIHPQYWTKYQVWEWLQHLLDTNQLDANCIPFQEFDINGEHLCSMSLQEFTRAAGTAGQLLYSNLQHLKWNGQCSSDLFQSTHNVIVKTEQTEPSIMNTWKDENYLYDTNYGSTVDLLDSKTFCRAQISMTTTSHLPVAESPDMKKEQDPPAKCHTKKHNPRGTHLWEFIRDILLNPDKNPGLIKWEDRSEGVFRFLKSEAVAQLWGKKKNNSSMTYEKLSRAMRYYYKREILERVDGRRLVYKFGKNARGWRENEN
The settings on record: protein: recombinant; tags: N-terminal GST; dsDNA, one strand shown. An outline of the steps:
as §1

A further assay has as its target SPI1 (Homo sapiens, UniProt P17947 1-270). The conditions noted are these: protein: recombinant; tags: N-terminal GST; dsDNA, one strand shown. The essentials:
as §1

A further assay has as its target SPIB (Homo sapiens, UniProt Q01892 1-262). The conditions noted are these: protein: recombinant; tags: N-terminal GST; dsDNA, one strand shown. The essentials:
as §1

The target in a further assay is T6, ELK3 (Homo sapiens, UniProt P41970 1-407).
T6 sequence: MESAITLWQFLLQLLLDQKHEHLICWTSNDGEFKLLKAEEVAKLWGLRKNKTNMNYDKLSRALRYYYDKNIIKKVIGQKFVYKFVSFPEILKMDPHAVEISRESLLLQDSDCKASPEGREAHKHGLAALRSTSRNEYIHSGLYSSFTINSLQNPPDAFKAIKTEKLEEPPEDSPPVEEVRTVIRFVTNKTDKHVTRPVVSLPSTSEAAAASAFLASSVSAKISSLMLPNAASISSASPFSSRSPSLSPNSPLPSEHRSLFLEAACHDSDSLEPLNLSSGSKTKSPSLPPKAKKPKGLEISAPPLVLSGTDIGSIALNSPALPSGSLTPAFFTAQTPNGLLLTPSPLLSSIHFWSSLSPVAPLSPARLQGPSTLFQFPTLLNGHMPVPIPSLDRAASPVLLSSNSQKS
The conditions noted are these: protein: recombinant; tags: N-terminal GST; dsDNA, one strand shown. An outline of the steps: as §1

The next assay deals with T7, FEV (Homo sapiens, UniProt Q99581 1-238).
T7 sequence: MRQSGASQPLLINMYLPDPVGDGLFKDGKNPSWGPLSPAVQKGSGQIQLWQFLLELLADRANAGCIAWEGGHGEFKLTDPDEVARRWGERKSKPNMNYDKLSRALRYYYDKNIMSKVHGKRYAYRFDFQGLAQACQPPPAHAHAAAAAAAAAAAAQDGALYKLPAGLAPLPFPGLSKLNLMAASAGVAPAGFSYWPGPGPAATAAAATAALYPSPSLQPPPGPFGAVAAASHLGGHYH
The settings on record: protein: recombinant; tags: N-terminal GST; dsDNA, one strand shown. An outline of the steps:
as §1

The target of a further assay is ETV5 (Homo sapiens, UniProt P41161 1-510). The conditions noted are these: protein: recombinant; tags: N-terminal GST; dsDNA, one strand shown. An outline of the steps:
as §1

The next assay concerns the target HSF1 (Homo sapiens, UniProt Q00613 1-529). The conditions noted are these: protein: recombinant; tags: N-terminal GST; chain copies: 3; dsDNA, one strand shown. The essentials:
as §1

Another assay deals with T8, SPIC (Homo sapiens, UniProt Q8N5J4 1-248).
T8 sequence: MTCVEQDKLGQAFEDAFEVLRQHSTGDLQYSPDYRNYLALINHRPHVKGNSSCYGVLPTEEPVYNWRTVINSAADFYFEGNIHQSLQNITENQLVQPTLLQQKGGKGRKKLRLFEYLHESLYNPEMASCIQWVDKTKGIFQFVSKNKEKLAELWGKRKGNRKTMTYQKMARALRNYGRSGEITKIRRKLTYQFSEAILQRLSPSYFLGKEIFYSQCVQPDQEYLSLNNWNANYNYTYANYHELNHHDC
The conditions noted are these: protein: recombinant; tags: N-terminal GST; dsDNA, one strand shown. The essentials: as §1

The target of the next assay is ELF4 (Homo sapiens, UniProt Q99607 1-663). The settings on record: protein: recombinant; tags: N-terminal GST; dsDNA, one strand shown. The essentials: as §1
Another assay concerns the target T9, ELK4 (Homo sapiens, UniProt P28324-2 1-405).
T9 sequence: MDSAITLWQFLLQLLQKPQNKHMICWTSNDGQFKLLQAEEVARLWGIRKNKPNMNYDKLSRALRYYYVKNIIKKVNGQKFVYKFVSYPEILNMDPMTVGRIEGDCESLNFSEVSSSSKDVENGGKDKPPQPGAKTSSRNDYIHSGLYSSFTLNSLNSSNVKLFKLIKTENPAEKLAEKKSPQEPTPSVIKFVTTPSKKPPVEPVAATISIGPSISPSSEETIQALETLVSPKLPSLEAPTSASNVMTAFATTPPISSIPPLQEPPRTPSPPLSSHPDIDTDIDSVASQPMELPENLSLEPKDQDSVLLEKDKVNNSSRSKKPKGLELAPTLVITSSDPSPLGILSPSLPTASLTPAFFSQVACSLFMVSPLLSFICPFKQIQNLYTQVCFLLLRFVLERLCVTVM
The conditions noted are these: protein: recombinant; tags: N-terminal GST; dsDNA, one strand shown. An outline of the steps: as §1

The next assay deals with T10, ETV2 (Homo sapiens, UniProt O00321 1-342).
T10 sequence: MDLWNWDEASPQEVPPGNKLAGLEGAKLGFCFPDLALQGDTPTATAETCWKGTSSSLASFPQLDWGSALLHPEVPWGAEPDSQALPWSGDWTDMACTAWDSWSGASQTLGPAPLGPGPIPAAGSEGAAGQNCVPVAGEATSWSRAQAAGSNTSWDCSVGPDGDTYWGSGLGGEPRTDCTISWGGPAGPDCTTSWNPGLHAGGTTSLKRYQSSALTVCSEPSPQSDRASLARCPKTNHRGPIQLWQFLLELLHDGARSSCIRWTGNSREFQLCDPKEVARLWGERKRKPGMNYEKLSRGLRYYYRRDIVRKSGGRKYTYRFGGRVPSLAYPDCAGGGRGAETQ
The settings on record: protein: recombinant; tags: N-terminal GST; dsDNA, one strand shown. The essentials:
as §1

The target of another assay is T11, ELF3 (Homo sapiens, UniProt P78545 1-371).
T11 sequence: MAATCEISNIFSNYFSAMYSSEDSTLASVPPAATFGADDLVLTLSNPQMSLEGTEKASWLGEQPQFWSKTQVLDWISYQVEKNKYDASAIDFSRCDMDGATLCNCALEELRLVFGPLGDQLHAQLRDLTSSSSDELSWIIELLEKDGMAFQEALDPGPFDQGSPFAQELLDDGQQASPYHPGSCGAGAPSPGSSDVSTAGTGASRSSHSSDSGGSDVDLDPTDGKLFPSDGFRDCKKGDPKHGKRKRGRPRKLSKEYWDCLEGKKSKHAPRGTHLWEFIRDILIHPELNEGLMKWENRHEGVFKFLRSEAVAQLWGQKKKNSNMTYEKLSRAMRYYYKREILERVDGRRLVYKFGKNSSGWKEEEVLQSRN
The conditions noted are these: protein: recombinant; tags: N-terminal GST; dsDNA, one strand shown. The essentials:
as §1

In a further assay the target is CRX (Homo sapiens, UniProt O43186 1-299). The settings on record: protein: recombinant; tags: N-terminal GST; dsDNA, one strand shown. An outline of the steps: as §1
In another assay the target is ETV1 (Homo sapiens, UniProt P50549 1-477). The conditions noted are these: protein: recombinant; tags: N-terminal GST; dsDNA, one strand shown. The essentials: as §1
Sequence of ETV1 (P50549 whole entry): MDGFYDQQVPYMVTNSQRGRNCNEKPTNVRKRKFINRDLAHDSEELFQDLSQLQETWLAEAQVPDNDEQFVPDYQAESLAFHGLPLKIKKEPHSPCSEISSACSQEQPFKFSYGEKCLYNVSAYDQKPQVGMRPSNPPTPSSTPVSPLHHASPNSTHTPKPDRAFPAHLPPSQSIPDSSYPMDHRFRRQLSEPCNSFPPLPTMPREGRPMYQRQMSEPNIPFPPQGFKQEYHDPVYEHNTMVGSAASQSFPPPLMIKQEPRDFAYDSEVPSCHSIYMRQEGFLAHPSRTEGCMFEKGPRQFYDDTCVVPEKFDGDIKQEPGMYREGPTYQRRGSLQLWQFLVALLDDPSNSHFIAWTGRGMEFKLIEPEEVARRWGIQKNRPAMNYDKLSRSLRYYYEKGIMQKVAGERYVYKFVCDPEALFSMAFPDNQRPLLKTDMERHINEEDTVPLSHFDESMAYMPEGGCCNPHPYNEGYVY

Sequence of HSF1 (Q00613 whole entry): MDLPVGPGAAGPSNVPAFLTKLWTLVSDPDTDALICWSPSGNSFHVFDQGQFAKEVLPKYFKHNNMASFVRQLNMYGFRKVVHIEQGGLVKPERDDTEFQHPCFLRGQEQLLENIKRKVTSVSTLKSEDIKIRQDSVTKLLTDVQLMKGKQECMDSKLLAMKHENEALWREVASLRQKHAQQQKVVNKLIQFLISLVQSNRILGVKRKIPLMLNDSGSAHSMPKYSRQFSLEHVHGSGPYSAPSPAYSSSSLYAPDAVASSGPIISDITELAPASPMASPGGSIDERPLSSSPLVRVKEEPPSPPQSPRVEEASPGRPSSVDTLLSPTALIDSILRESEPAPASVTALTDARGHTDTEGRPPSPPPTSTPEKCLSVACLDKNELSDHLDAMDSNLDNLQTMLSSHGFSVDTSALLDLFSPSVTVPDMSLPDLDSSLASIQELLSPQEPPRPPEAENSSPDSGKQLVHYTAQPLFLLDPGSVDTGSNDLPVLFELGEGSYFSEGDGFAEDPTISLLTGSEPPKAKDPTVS
Sequence of ELF4 (Q99607 whole entry): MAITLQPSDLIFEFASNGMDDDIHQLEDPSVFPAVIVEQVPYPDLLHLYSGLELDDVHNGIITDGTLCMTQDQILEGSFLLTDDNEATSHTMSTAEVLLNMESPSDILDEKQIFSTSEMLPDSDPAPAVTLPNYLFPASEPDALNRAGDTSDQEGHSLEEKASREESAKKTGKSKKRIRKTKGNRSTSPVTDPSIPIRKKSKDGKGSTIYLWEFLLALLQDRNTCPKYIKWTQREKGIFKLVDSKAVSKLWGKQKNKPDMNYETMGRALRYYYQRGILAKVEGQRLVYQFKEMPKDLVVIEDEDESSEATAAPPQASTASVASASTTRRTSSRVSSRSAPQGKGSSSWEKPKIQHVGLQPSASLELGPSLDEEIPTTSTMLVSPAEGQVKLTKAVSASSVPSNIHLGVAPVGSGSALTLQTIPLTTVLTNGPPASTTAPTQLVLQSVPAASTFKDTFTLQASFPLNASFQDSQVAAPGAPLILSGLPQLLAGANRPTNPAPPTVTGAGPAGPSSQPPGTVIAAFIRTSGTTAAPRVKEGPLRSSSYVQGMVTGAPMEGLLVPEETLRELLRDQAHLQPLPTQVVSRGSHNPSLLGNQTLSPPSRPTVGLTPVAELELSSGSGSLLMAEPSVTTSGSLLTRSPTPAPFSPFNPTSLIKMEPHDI
Sequence of CRX (O43186 whole entry): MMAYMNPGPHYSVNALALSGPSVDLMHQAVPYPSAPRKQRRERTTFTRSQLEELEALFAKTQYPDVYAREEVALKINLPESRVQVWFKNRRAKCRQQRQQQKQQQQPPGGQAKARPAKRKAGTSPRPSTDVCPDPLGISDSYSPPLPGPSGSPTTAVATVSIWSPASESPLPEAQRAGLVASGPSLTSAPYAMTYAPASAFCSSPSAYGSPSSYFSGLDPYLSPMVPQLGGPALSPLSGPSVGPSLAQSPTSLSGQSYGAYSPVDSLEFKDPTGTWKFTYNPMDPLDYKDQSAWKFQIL
Sequence of ETV5 (P41161 whole entry): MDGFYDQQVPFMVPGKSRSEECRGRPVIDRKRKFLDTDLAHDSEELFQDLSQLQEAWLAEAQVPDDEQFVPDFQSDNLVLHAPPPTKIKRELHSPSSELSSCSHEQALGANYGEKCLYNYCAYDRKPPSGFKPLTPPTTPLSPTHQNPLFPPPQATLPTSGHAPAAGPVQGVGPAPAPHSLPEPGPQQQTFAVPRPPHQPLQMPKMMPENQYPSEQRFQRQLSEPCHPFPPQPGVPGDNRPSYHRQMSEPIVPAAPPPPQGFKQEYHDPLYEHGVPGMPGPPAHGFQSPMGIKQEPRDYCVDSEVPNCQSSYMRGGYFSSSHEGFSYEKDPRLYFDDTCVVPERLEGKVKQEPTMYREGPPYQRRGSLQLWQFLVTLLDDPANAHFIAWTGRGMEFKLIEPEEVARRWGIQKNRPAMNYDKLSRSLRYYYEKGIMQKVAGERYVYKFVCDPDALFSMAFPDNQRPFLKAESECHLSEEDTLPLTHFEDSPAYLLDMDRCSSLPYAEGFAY
Sequence of ELF1 (P32519 whole entry): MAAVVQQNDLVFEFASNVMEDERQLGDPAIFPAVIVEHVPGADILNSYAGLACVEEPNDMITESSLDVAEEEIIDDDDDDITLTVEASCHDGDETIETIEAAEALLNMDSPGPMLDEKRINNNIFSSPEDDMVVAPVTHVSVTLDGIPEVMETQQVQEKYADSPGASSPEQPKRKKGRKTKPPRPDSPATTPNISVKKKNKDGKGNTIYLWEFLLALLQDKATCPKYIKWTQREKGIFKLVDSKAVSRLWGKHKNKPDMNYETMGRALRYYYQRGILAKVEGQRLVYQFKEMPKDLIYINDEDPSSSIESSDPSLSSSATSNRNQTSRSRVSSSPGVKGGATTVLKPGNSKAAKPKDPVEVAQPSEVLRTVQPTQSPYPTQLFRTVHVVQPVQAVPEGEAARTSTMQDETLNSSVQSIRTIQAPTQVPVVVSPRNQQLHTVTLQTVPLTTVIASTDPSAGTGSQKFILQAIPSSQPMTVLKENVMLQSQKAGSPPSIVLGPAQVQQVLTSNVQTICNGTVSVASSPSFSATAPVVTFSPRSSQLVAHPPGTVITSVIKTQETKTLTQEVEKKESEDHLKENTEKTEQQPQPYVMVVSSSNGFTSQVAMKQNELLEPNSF
Sequence of SPIB (Q01892 whole entry): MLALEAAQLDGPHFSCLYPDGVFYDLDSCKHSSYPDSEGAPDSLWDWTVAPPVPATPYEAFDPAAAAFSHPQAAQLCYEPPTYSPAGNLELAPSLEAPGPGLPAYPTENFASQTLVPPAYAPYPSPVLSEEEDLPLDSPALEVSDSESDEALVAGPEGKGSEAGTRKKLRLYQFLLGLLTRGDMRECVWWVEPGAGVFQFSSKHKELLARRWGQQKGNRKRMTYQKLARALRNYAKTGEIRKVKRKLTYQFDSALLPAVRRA

For the sequence CTACAA, the binding signal in the assay with FLI1 is 1.17 fold enrichment (6-mer frequency, TF over GST control); with ELK1 it was 1.13 fold enrichment (6-mer frequency, TF over GST control); with GABPA, 1.2 fold enrichment (6-mer frequency, TF over GST control); in the assay with ERG it was 1.08 fold enrichment (6-mer frequency, TF over GST control); in the assay with ELF1 it was 1.13 fold enrichment (6-mer frequency, TF over GST control); in the assay with EHF it was 1.14 fold enrichment (6-mer frequency, TF over GST control). The binding signal with SPI1 is 1.09 fold enrichment (6-mer frequency, TF over GST control); with SPIB, 1.15 fold enrichment (6-mer frequency, TF over GST control); in the assay with ELK3 it was 1.03 fold enrichment (6-mer frequency, TF over GST control); with FEV, 1.14 fold enrichment (6-mer frequency, TF over GST control); with ETV5, 1.21 fold enrichment (6-mer frequency, TF over GST control); with HSF1, 1.16 fold enrichment (6-mer frequency, TF over GST control). Also, the binding signal with SPIC was 1.2 fold enrichment (6-mer frequency, TF over GST control); with ELF4 it was 1.18 fold enrichment (6-mer frequency, TF over GST control); with ELK4, 1.21 fold enrichment (6-mer frequency, TF over GST control); with ETV2, 1.18 fold enrichment (6-mer frequency, TF over GST control); with ELF3, 1.03 fold enrichment (6-mer frequency, TF over GST control); with CRX it was 1.04 fold enrichment (6-mer frequency, TF over GST control). Further, the binding signal in the assay with ETV1 was 1.13 fold enrichment (6-mer frequency, TF over GST control).
